Broadly, the inhibition is the relative decrease from the control value, in per cent.

This is an account of results in PubChem BioAssay AID1986 (Sanford-Burnham Center for Chemical Genomics, 2009).

The experiment in a line: cell-free HIV fusion peptide-binding blockers – biochemical, uHTS, fluorescence dequenching, primary screen (AID 1986). Particulars: 30 min, stronger effect = higher value.
[1] abbreviates: measured here: repeat confirmation average inhibition, at 18.6 µM.

Out of some 290,000 compounds screened, about 890 (0.31%) were called active. Cut-off read from the data, not from the text of the source: active = inhibition mostly above about 52% (no sharp cut-off); inactive = mostly below about 76%. Shown is part of a subset that was picked to be rich in actives.

Turning to `CCOc1ccc(C(=O)Nc2ncccc2Cl)cc1`, the inhibition (at 20 µM) was 1.2% (inactive).

For `COc1cc(OC)c(OC)cc1CN1CCN(C(=O)CC(C)C)CC1`, the inhibition (at 20 µM) was -0.6% (inactive).

For `CC1c2ccsc2CCN1S(=O)(=O)c1cccs1` (stereo not given), the inhibition (at 20 µM) is -1% (inactive).

For `Cc1nnsc1-c1nc2ccccc2[nH]1`, the inhibition (at 20 µM) is -1.6% (inactive).

As to `O=C(O)CC/C(=C\c1cccc(NC(=O)c2ccccc2Cl)c1)c1nc2ccccc2s1`, the inhibition by setting is: (at 20 µM) 64.7% (inactive); under setting [1], 17.1%.

As for `Cc1ccc(CNC(=O)C2CCN(C(=O)c3cccc(Cl)c3)CC2)cc1`, the inhibition (at 20 µM) was 1.1% (inactive).

In the case of `COc1ccc(NC(=O)CCCN2C(=O)/C(=C\c3ccco3)SC2=S)cc1`, for the setting “at 20 µM”, the inhibition is 33.7% (inactive).

Turning to `CCC(=O)Nc1cc(Cl)ccc1C(=O)O`, the inhibition (at 20 µM) is -0.2% (inactive).

As to `O=C(O)CCCN1C(=O)/C(=C/C=C/c2ccco2)SC1=S`, the inhibition (at 20 µM) is 55.6% (inactive) and the inhibition under setting [1] worked out at 27.4%.

With `Cc1cc(-c2ccccc2)nc(SCc2ccc(C(=O)O)o2)n1`, the inhibition (at 20 µM) is 1.6% (inactive).

As for `COc1ccc(NC(=O)c2ccccc2NS(=O)(=O)c2ccc(C)cc2)c([N+](=O)[O-])c1`, the inhibition (at 20 µM) was 1.8% (inactive).

Regarding `Clc1ccc(-c2nnc(Sc3nc4ccccc4o3)c3ccccc23)cc1`, where the note is “at 20 µM”, the inhibition is -0.2% (inactive).

As for `Cc1cc(C)cc(OCC(=O)Nc2nc(-c3cccnc3)cs2)c1`, the inhibition (at 20 µM) is -0.2% (inactive).

Consider `N#Cc1ccc(CSc2nnc(NC(=O)CN3C(=O)C4CC=CCC4C3=O)s2)cc1` (stereo not given), for which the inhibition (at 20 µM) is 6.4% (inactive).

Turning to `CCn1cc(/C=C/c2cc[n+](C)cc2)c2ccccc21`, the inhibition (at 20 µM) was 182% (inactive).

`COc1ccc(NC(=S)NNc2ccc(S(=O)(=O)Nc3ccccc3C(=O)O)cc2[N+](=O)[O-])cc1`: the inhibition (at 20 µM) is 52.4% (active).

For the compound `COc1ccc(NC(=O)/C(C#N)=C\c2ccc(N3CCOCC3)o2)cc1`, where the note is “at 20 µM”, the inhibition is 149% (inactive).

For the compound `O=C(COc1ccc(F)cc1)N(Cc1cccs1)C1CCS(=O)(=O)C1` (stereo not given), under “at 20 µM”, the inhibition was 3.2% (inactive).

With `Cc1ccc(NC(=O)CN2C(=O)S/C(=C/c3ccc(-c4cc(C(=O)O)ccc4C)o3)C2=O)cc1C`, the inhibition runs as follows: (at 20 µM) 63.2% (inactive); under setting [1], 35.6%.

With `N#CC1=C(N)n2c(s/c(=C\c3cccs3)c2=O)=C(C#N)C1c1cccs1` (stereo not given), the inhibition (at 20 µM) is 74.8% (active).

Regarding `COc1ccc(NC(=O)C23CC4CC(C2)CC(n2cnc(Br)n2)(C4)C3)c(OC)c1`, the inhibition (at 20 µM) was -1.5% (inactive).

As for `Cc1nnc(SCC(=O)N2CCN(c3ccccc3)CC2)n(N)c1=O`, the inhibition (at 20 µM) is 0.4% (inactive).

As for `CN1CCN(c2cc(N3CCN(C(=O)c4ccco4)CC3)c3c4c(onc24)-c2ccccc2C3=O)CC1`, the inhibition (at 20 µM) was 5.9% (inactive).

With `Cc1ccc(-c2nn(-c3ccccc3)cc2/C=C/C(=O)O)o1`, the inhibition (at 20 µM) was 5.9% (inactive).

On to `CC(C)NC(=O)/C(C#N)=C/c1ccc(N(C)C)o1`, for which the inhibition is, setting by setting: (at 20 µM) 82.3% (active); under setting [1], 64.2%.

For the compound `COc1cc(N2CCCC2)c(OC)cc1/C=C(/C#N)c1ccc(Br)cc1`, the inhibition (at 20 µM) is -0.2% (inactive).

`Cc1c2ccccc2nc2c(F)c(NC(C)C)c(F)c(F)c12`: for the setting “at 20 µM”, the inhibition is 36.2% (inactive).

As to `COc1cc2c(cc1NC(=O)CSc1ccc(C)cc1)oc1ccccc12`, the inhibition (at 20 µM) was 0.2% (inactive).

As to `O=C(O)CCCCCN1C(=O)/C(=C\c2ccc(-c3ccc(Cl)cc3)o2)SC1=S`, the inhibition (at 20 µM) is 82.2% (active).

With `COc1ccc(NC(=O)CSc2nnc(C)c3ccccc23)cc1`, for the setting “at 20 µM”, the inhibition is 0.4% (inactive).

For the compound `CC(=O)Nc1sc(N/N=C/c2ccc(C)cc2)nc1-c1ccc(C)cc1`, the inhibition (at 20 µM) is -3% (inactive).

For `NC1=Nc2cccc3cccc1c23`, the inhibition (at 20 µM) was 5.1% (inactive).

For the compound `CCCNc1c(F)c(F)c2c(C)c3ccccc3nc2c1F`, the inhibition (at 20 µM) is 51.8% (active) and the inhibition under setting [1] was 159%.

On to `Cc1ccccc1NC(=O)Cn1c(=O)sc2ccccc21`, for which the inhibition (at 20 µM) is -1.5% (inactive).

Turning to `COC(=O)c1ccc(C(=O)OC)c(=O)[nH]1`, the inhibition (at 20 µM) was -0.4% (inactive).

As to `Cc1ccc(S(=O)(=O)N2CCC(=O)N(CCOC(=O)Nc3cc(C)cc(C)c3)CC2)cc1`, the inhibition (at 20 µM) is -2% (inactive).

For `O=Cc1ccc(-c2cccc(C(=O)O)c2)o1`, the inhibition (at 20 µM) is 2.4% (inactive).

`O=C1/C(=C\c2cc(Cl)c(O)c(Cl)c2)SC(=S)N1Cc1ccccc1`: the inhibition (at 20 µM) was 159% (inactive).

With `CC1=NN(c2nc(-c3ccc(Cl)cc3)cs2)C(=O)C1`, the inhibition (at 20 µM) is -1.9% (inactive).

As for `CCOc1ccc(NC(=O)CSc2nc3ccsc3c(=O)n2CCC(=O)O)cc1`, the inhibition (at 20 µM) is 2.5% (inactive).

`Oc1ccc(N=C/C=C/c2ccc(Br)cc2)cc1-c1nc2ccccc2s1`: the inhibition (at 20 µM) was 64.1% (active).

In the case of `Cc1cc2nc3s/c(=C/c4ccc(-c5ccccc5C(=O)O)o4)c(=O)n3c2cc1C`, the inhibition (at 20 µM) is 116% (active) and the inhibition under setting [1] was determined as 108%.

With `CCOC(=O)COc1ccc(/C=C2/SC(=Nc3ccccc3)N(Cc3cccnc3)C2=O)cc1OC`, the inhibition (at 20 µM) was -2.8% (inactive).

As to `COc1ccc(CNc2cc(C)nc3ccc(OC)cc23)cc1`, the inhibition (at 20 µM) was -0.2% (inactive).

With `Cn1c(=O)oc2cc(S(=O)(=O)NCc3ccc(F)cc3)ccc21`, the inhibition (at 20 µM) was 8.5% (inactive).

With `O=C(CC1Nc2cccc3cccc(c23)NC1=O)Nc1ccc(F)cc1` (stereo not given), the inhibition (at 20 µM) is 59.6% (inactive) and the inhibition under setting [1] came to -0.8%.

As for `Cc1c(N=C2N=C(NC(=O)c3ccc(F)cc3)c3ccccc32)c(=O)n(-c2ccccc2)n1C`, under “at 20 µM”, the inhibition is 74.4% (active).

Regarding `Cc1cc(-c2csc(NC(=O)c3ccc(C#N)cc3)n2)c(C)n1Cc1ccco1`, the inhibition (at 20 µM) was 56.1% (active).
